nsP2pro inh: Primary qHTS for inhibitors of NSP2Pro chikungunya virus (CHIKV) | Polyprotein P1234 (Chikungunya virus (strain S27-African prototype)), Q8JUX6 | FRET peptide cleavage, nsP2pro, fluorescence 1 h | Potency, µM (series often up to 24.9 µM), most hits filed as inhibitors | 1.1% of 31,000 active | AID 1964107, 2024; calls by dose curve; note: nearly all actives have a fitted effect of over 60% in size
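FRET cleavage of 2.5 uM peptide 2 by 150 nM CHIKV protease domain at pH 8.0 (Tris, Tween 20). Compounds at 7 concentrations (up to 25 uM) preincubated 15 min. Fluorescence read after 1 h at room temperature.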
Of the large screens only hits and unclear results are named; the others gave an inactive call. The full list was thinned out, with hits kept by preference.

COc1cccc(CN2C[C@@H](CO)[C@H](NC(=O)C3CC3)C2)n1	none
CCNC(=O)N[C@@H]1C=C[C@@H](c2c(C)nn(-c3ccc(C(F)(F)F)cc3)c2C)C1	nsP2pro inh 11µM
CN(C)[C@@H]1C(=O)C(C(N)=O)=C(O)[C@@]2(O)C(=O)C3=C(O)c4c(O)c(NC(=O)CN5CCCC5)cc(F)c4C[C@H]3C[C@@H]12	none
O=C(c1ccc(F)cc1)n1nc(-c2ccc(Cl)cc2)nc1NCc1ccco1	none
C/C(=C(\CCO)SS/C(CCO)=C(\C)N(C=O)Cc1cnc(C)nc1N)N(C=O)Cc1cnc(C)nc1N	nsP2pro inh 11µM
CCc1nc(C)sc1C(=O)N1C[C@@H](C(=O)O)[C@H](c2cccc(OC)c2)C1	none
c1nc(N2CCC(N3CCCC3)CC2)c2cc(-c3ccc4c(c3)OCO4)ccc2n1	none
CCCN(C)c1ncnc2ccc(-c3ccc4c(c3)OCO4)cc12	none
CCNC(=O)N[C@@H]1C=C[C@@H](c2c(C)nn(-c3ccc(C(C)C)cc3)c2C)C1	none
Cc1ccc(CN2CCc3nc(C(=O)Nc4cccnc4)oc3CC2)o1	nsP2pro inh 10µM
Cc1ccc(S(=O)(=O)c2nc(S(=O)(=O)c3ccc(C)cc3)c(NC(C)C)s2)cc1	none
Cc1ccnc(NC(=S)N2CC3CN(c4ccc(Cl)cc4C(F)(F)F)CC3C2)c1 (stereo not given)	none
O=C(Nc1nc(-c2ccccc2)cs1)c1ccncc1NS(=O)(=O)c1cccc(Cl)c1	none
CCCN1CC2ON=C(C(=O)O)C2C1 (stereo not given)	nsP2pro inh 13µM
CS(=O)(=O)n1cc2c(n1)CN([C@H]1CO[C@H](c3cc(F)ccc3F)[C@@H](N)C1)C2	none
Cc1ccc(OCC(=O)N2CCN(CCc3ccncc3)CC2)cc1C	none
COC(=O)c1c(NC(=O)CCCOc2cccc(C)c2)sc2c1CCC(C)C2 (stereo not given)	none
CCOc1ccc(NC(=O)CN2CCN(S(=O)(=O)c3ccc(OC)cc3)CC2)cc1	none
CC(O)CC(=O)O (stereo not given)	nsP2pro inh 16µM
COC(=O)c1ccccc1NC(=O)CSc1nc2sc3c(c2c(=O)[nH]1)CCCC3	nsP2pro inh 10µM
O=[S+]1([O-])[C@@H](c2ccccc2)[C@H](COCc2ccccc2)CN1C1CC1	none
O=C(CN1CCOCC1)N1CCC(c2cc(N3CCCC3)ncn2)CC1	none
COC(=O)c1c(NC(=O)CCCOc2ccc(C(C)(C)C)cc2)sc2c1CCC(C)C2 (stereo not given)	none
Cc1cn2nc(C(=O)Nc3ccc4c(c3)OCCO4)cc2c(N(C)Cc2ccccc2)n1	none
Brc1cnc2nc(SCc3cccnc3)[nH]c2c1	none
Cn1cc(-c2cnc(Nc3cccnc3)c3c2CCO3)cn1	nsP2pro inh 8.9µM
C=C1C/C(=C\C=C2/CCC[C@]3(C)[C@@H]([C@H](C)/C=C/C(C)C(C)C)CC[C@@H]23)[C@@H](O)C[C@@H]1O (stereo not given in full)	none
CC(C)=CCCC(C)=CCCC(C)=CCCC=C(C)CCC=C(C)CCC=C(C)C	none
O=C(OCCN(CCO)CCO)c1ccccc1O	none
O=C(NCCCNc1nc(Nc2cccc(CN3CCOCC3)c2)ncc1C1CC1)C1CCC1	none
O=C(O)c1ccc(-c2ccc3ncnc(NCCc4cnc[nH]4)c3c2)o1	none
CC(C)(C)[C@H](NC(=O)C(F)(F)F)C(=O)N1C[C@H]2[C@@H]([C@H]1C(=O)N[C@H](C#N)C[C@@H]1CCNC1=O)C2(C)C	none
O=C(c1cc(-c2ccc(Cl)cc2)on1)N(Cc1ccc(F)cc1)Cc1ccco1	none
Cc1ccc(CCNC(=O)c2c(C)nn(-c3ccc(F)cc3)c2-n2cccc2)cc1	none
CCC1CCCN(C(=O)CC(c2ccc3c(c2)OCO3)c2c(O)cc(OC)cc2OC)C1 (stereo not given)	none
CC1=C2C[C@@]3(C)[C@@H](CCC[C@@H]3C)C[C@@]2(O)OC1=O	none
Cc1cnn(-c2cc(N3CCC(n4cc(C5CCCC5)nn4)CC3)ncn2)c1	none
Cc1cc(C(=O)N2CCC(OCCOc3ccc(F)cc3)CC2)nn1C	none
O=C(Nc1ccc(S(=O)(=O)Nc2ncccn2)cc1)c1cccc(Cl)c1	none
O=C(O)c1ccc(-c2ccc3ncnc(N4CCOCC4)c3c2)o1	none
Cc1csc(CN(C)c2ncnc3ccc(-c4ccc5c(c4)OCO5)cc23)n1	none
O=C(O)CC1(CC(=O)N[C@H]2CO[C@H]3[C@@H]2OC[C@@H]3n2nnnc2Oc2ccccc2)CCCC1	none
CCCN1Cc2ccccc2NC(=O)C12CCNC2 (stereo not given)	nsP2pro inh 13µM
O=C(O)Cc1cccn1-c1ccc(Cl)cc1	nsP2pro inh 4.5µM
OCc1ccc(-c2ccc3ncnc(N4CCOCC4)c3c2)o1	nsP2pro inh 13µM
O=C(Nc1nc(-c2ccccc2)cs1)c1ccncc1NS(=O)(=O)c1cccs1	none
Cn1nc(C(=O)N2CCCC(CN3CCOCC3)CC2)c2ccccc21 (stereo not given)	none
O=C(/C=C/c1ccc(O)c(O)c1)OC[C@H]1O[C@@H](OC2CCCCC2O)[C@H](O)[C@@H](O)[C@@H]1O (stereo not given in full)	none
CC1CCC2(C(=O)O)CCC3(C)C(=CCC4C5(C)CCC(O)C(C)(C)C5CCC43C)C2C1C (stereo not given)	none
COC(=O)CCCCC(CCSS/C(CCO)=C(\C)N(C=O)Cc1cnc(C)nc1N)SC(C)=O (stereo not given)	none
OCC1OC(Oc2cc(O)c3c(c2)OC(c2ccc(O)cc2)C(O)C3)C(O)C1O (stereo not given)	none
COc1cccc(CN2CCC(Oc3ccccc3-c3nc(-c4ccncc4)no3)C2)c1 (stereo not given)	none
Cc1ccc(-c2cc(C(=O)Nc3cccc4ccccc34)c3ccccc3n2)cc1C	none
Cc1nc(C(C)N(C)c2ncnc3ccc(-c4ccc5c(c4)OCO5)cc23)cs1 (stereo not given)	none
Cc1cc(C)nc(NC(=S)N2CCN(c3ccc4nncn4c3)CC2)c1	none
Cc1ccc(OCCn2c(CCNC(=O)c3cccc4ccccc34)nc3ccccc32)cc1	none
Cc1cn2nc([C@@H]3CCCCN3C(=O)c3cc(Cl)ccc3NS(C)(=O)=O)cc2nc1N1CC[C@H](N)C1	none
COC(=O)c1c(NC(=O)CCCOc2ccccc2C)sc2c1CCC(C)C2 (stereo not given)	none
CC(=O)c1cccc(NC(=O)c2c(C)nn(-c3ccc(F)cc3)c2-n2cccc2)c1	nsP2pro inh 10µM
COc1ccc(NC(=O)/C=C\C(=O)N(c2ccc(C(C)C)cc2)C(C(=O)NCc2ccco2)c2ccc(F)cc2)cc1 (stereo not given)	none
COc1ccc(-c2nc3cc(C(=O)NCC(C)C)ccc3o2)cn1	none
CCOc1cccc(CNc2ccc(O)cc2)c1OCc1ccccc1Cl	nsP2pro inh 11µM
Cc1cccc(C(=O)Nc2ccc3oc(-c4cccc5c(Br)cccc45)nc3c2)c1	none
Cc1c(C(=O)Nc2ccc(N3CCC(N4CCOCC4)CC3)c(C#N)c2)cnn1-c1ccc(Cl)cc1	none
Fc1ccc(-c2ccc(CNCCSc3nnnn3-c3ccccc3)o2)cc1	nsP2pro inh 13µM
NC(=O)C1CCN(C(=O)[C@H]2C[C@@H](O)[C@H](O)[C@@H]3N=C(Nc4cccc(C(F)(F)F)c4)S[C@@H]32)CC1	none
Cc1ccc(CN(C)c2ncnc3ccc(-c4ccc(CO)o4)cc23)o1	none
CC1=C2C[C@@]3(C)C(CCC[C@@H]3C)C(O)C2(O)OC1=O (stereo not given in full)	nsP2pro inh 11µM
CC(C)c1noc([C@@H]2C[C@@H](O)CN2Cc2cc3ccccc3o2)n1	none
COc1ccccc1Oc1ccc(N(Cc2cccnc2)S(=O)(=O)CC(F)(F)F)cc1	nsP2pro inh 11µM
COc1cccc(-c2ccc(CN3CCCC(N[S+](=O)([O-])c4c(C)noc4C)C3)cc2)c1 (stereo not given)	none
CN1CCN(c2ccc(NC(=O)c3cccs3)cn2)CC1	none
